Source: PubChem BioAssay
BoNT-F LC inh = inhibitors of Botulinum neurotoxin F light chain protease | Multiplex microsphere protease cleavage assay, flow cytometry | inhibition, % at 10 µM | 360,000 tested, 0.22% active | AID 588497; in the data active means inhibition above about 35%, passing the limit was not always enough; inconclusive means no clear call, values can overlap the other calls; further: plate controls were buffer without enzyme for full effect and enzyme alone for no effect
BoNT A protease = blocks Botulinum neurotoxin A light chain protease; multiplex microsphere protease substrate cleavage, flow cytometry; 360,000 tested, 0.17% active; inhibition, % at 10 µM; further: plate controls were buffer without enzyme for full effect and enzyme alone for no effect
Anthrax LF prot = inhibitors of Bacillus anthracis lethal factor protease; multiplex microsphere protease cleavage assay, LF; inhibition, % at 10 µM; 360,000 tested, 0.12% active; AID 588501; further: plate controls were buffer without enzyme for full effect and enzyme alone for no effect
Target sequence (P15917 whole entry, looked up): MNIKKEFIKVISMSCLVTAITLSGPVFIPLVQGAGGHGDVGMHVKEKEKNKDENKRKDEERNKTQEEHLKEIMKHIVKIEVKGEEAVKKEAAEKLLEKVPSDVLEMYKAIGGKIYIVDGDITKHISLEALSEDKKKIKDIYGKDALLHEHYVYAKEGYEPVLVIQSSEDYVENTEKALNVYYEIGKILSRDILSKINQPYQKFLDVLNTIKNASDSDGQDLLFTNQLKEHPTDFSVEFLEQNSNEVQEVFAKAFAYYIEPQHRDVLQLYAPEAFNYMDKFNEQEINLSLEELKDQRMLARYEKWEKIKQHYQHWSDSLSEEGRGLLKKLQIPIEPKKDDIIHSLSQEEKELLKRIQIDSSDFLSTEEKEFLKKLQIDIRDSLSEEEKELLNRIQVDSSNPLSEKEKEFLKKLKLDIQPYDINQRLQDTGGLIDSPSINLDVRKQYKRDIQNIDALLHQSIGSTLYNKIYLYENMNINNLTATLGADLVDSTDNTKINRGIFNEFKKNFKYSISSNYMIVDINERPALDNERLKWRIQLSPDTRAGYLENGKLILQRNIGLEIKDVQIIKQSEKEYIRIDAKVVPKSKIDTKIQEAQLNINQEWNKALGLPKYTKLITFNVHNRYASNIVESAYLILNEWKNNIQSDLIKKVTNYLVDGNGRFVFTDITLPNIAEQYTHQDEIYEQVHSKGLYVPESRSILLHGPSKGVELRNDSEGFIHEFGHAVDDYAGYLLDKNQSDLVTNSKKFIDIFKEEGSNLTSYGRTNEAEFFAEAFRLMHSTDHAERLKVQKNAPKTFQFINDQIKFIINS
Autofluor counter = flagged as autofluorescent in microsphere protease counterscreen. AID 624483. 360,000 tested, 3.1% active. compound autofluorescence counterscreen, microsphere flow cytometry; active compounds read high. fluorescence intensity (no concentration beside the values); in the data active means fluorescence intensity above about 16000; inconclusive means no clear call, values can overlap the other calls
* marks the source's active call; other numbers are inactive results; ? = inconclusive. Only some compounds are listed: those with a hit (about 3.5% of all), similar ones and a draw of the others. Unless noted, no stated cut-off is given here; in the data, active means inhibition above about 30%; inconclusive means no clear call, values can overlap the other calls; inactive means below that.

SMILES	BoNT-F LC inh	BoNT A protease	Anthrax LF prot	Autofluor counter
Cc1cc(NC(=O)CSc2nnc3ccccn23)no1	14.9	-4.6	-4.4	17051*
Cn1nc(C(F)(F)F)c(C(=O)Nc2ccc(Cl)cc2)c1Cl	-5.2	?	2.5	?
COc1cccc(C(=O)C2=NN(C(C)=O)CC2c2ccco2)c1 (stereo not drawn)	-0.3	0.1	-2.5	3261
CCn1cc(/C=C(\NC(=O)c2ccccc2F)C(=O)NCCN2CCOCC2)c2ccccc21	5.4	1.0	-1.2	5199
CCC(C(=O)OCC(=O)N1CCN(S(=O)(=O)c2ccc(C)cc2C)CC1)c1ccccc1 (stereo not drawn)	-3.9	-0.5	-2.8	3602
O=C(c1ccc2c(=O)n3c(nc2c1)CCCCC3)N1CCN(C(c2ccccc2)c2ccccc2)CC1	-1.3	-0.4	3.7	23040*
O=C(c1ccc(Cn2cc(Br)cn2)cc1)N1CCN(c2ccccc2)CC1	-1.0	1.4	5.3	23168*
Cc1cccc(C2N=C(N)Nc3nc4ccccc4n32)c1 (stereo not drawn)	?	?	-1.7	4761
CC(=NCCN1CCOCC1)c1c(O)n(Cc2ccccc2)c(=O)[nH]c1=O	9.4	5.3	-12.0	13970
O=C(/C=C/c1ccccc1)N1CCN(C(=O)c2ccco2)CC1	0.3	0.2	1.5	8132
N#C/C(=C\c1ccc(N2CCOCC2)o1)c1ccccc1	-1.1	-0.5	-1.6	8833
Nc1c(S(=O)(=O)c2cccs2)c2nc3ccccc3nc2n1CC1CCCO1 (stereo not drawn)	4.0	3.1	0.7	22380*
CCCCOC(=O)Nc1cc(OC)c(Cl)cc1OC	0.1	1.2	-2.4	23042*
Cc1c(C(=O)NCc2ccccn2)sc2nc(-c3ccc(F)cc3)cn12	0.9	1.2	-7.7	19364*
COc1ccc(C(=O)NCCCN2CCCC2=O)cc1	-11.8	-1.4	-5.3	4029
COc1cccc(/C=N/n2c(=S)n(C)c3cc(C)c(C)cc32)c1OC	-4.5	?	-3.4	22389*
CS(=O)(=O)Nc1ccc(C(=O)Nc2ccccc2C(=O)N2CCCC2)cc1	-0.9	0.7	-1.4	20057*
O=C(CCc1ccc(S(=O)(=O)N2CCOCC2)cc1)Nc1ccccc1F	-2.6	0.5	9.3	3432
CCCC(=O)Nc1ccc(C(=O)NNC(=S)NC(=O)c2cccs2)cc1	-12.0	-1.2	-5.7	6594
O=C1NC(=O)C2(Cc3ccccc3N3CCCC32)C(=O)N1Cc1ccccc1 (stereo not drawn)	2.6	?	-2.8	19390*
CCOc1cc(OCC)cc(C(=O)N2CCC[C@@H]2C(=O)N2CCC[C@@H]2C(=O)NCc2ccccc2Cl)c1	0.7	-0.1	-8.7	5516
Cc1sc2nc(CN(Cc3ccccc3)C(=O)NC3CCCCC3)[nH]c(=O)c2c1C	38.3*	3.7	4.8	4141
COc1ccc(S(=O)(=O)Nc2cccc(Cl)c2)cc1OC	-4.1	-2.1	1.1	20245*
COc1ccccc1NC(=S)N1CCn2cccc2C1c1cccnc1 (stereo not drawn)	-0.6	0.0	-4.9	3213
COc1nc(Nc2ccc(O)cc2)nc(OC(C(F)(F)F)C(F)(F)F)n1	-6.9	-0.6	-5.3	16552*
SMILES	BoNT-F LC inh	BoNT A protease	Anthrax LF prot	Autofluor counter
COc1cccc(-n2nnc3c(=O)n(Cc4ccccc4F)cnc32)c1	-4.6	-2.8	-0.4	21710*
COc1ccc(S(=O)(=O)N2CCC(C(=O)Nc3ccc(F)cc3)CC2)c2cccnc12	-3.5	-0.6	1.0	4152
Cc1ccc(CSc2nc3ccncc3[nH]2)cc1	-0.5	0.0	-1.3	5911
CCOC(=O)N1CCN(C(=O)c2cn(CC)c3ccc(S(=O)(=O)N4CCCCC4)cc3c2=O)CC1	-4.3	-0.1	-1.7	3992
COc1ccc(Oc2ccc(N/C=C3/CCCC3=O)cc2)cc1	-8.1	-0.7	-5.8	2570
Cn1c2c(c3ccccc31)CCSC2=O	1.2	0.1	-5.3	22095*
NC(=O)Cn1cc(C=C2C(=O)NC(=O)NC2=O)c2ccccc21	-4.1	-1.8	3.0	2839
O=C(Nc1sccc1C(=O)NCc1ccco1)c1cccnc1	-0.6	?	2.7	16659*
Cc1ccc2nc(NC(=O)CCNS(=O)(=O)c3cccs3)sc2c1	9.1	-0.5	-7.9	10854
O=C(CN1C(=O)CC(c2ccco2)Sc2ccccc21)NCc1ccc2c(c1)OCO2 (stereo not drawn)	-3.4	-3.0	-2.0	23277*
Cn1c(=O)c(N)c2c3c(c(Br)ccc31)C(=O)c1ccccc1-2	-0.8	38.1*	19.4	3760
COCCCNC(=O)c1cccc2c(-c3cccc(C(N)=O)c3)coc12	-3.2	0.2	-5.9	3506
CC(C)CCNC(=O)c1ccc(CSCc2cccc(F)c2)o1	3.8	5.4	-4.5	17562*
C=CCn1cccc(C(=O)Nc2ccc(N(C)C)cc2)c1=O	-16.3	0.6	-0.3	3478
C/C(=N\NC(=O)C(C)Oc1ccc([N+](=O)[O-])cc1)c1ccccn1 (stereo not drawn)	-3.7	?	-5.3	24747*
CCOc1ccc(OCCCCn2cnc3ccccc3c2=O)cc1	-0.6	0.0	-2.8	3231
COC(=O)C1=C(C)N(C(C)C)C(=O)C1(NC(=O)C1CCCCC1)C(F)(F)F (stereo not drawn)	1.5	?	-4.0	19805*
CCOc1ncccc1C(=O)OCC(=O)Nc1cc(S(=O)(=O)N2CCOCC2)ccc1C	-1.1	0.1	-2.4	2006
COc1ccc(S(=O)(=O)Nc2cc3c4c(c2)CC(=O)N4CCC3)cc1C	-14.7	-5.0	-2.8	6721
CCn1c(SCC(=O)Nc2cc(C)on2)nc2sc3c(c2c1=O)CCCC3	0.3	1.1	-0.6	10211
CCCCC[C@H](C)N1C[C@H](COCc2ccccc2)Oc2cc(N3CCC[C@H]3COC)ccc2S1(=O)=O	-1.8	-0.2	0.2	6067
COc1ccc(OC(=O)CCCN2C(=O)c3ccccc3C2=O)cc1	-3.0	-2.6	-4.1	24000*
COc1cccc(-n2nnc3c(=O)n(CC(=O)N4CCC(C)CC4)cnc32)c1	-7.4	-0.8	-1.6	8058
C=C(C)CN(CC)c1nc(N)c(C#N)c(CC#N)c1C#N	-0.2	?	-0.9	20294*
O=C(NCCNc1ccc(Cl)cc1[N+](=O)[O-])c1ccccc1F	?	-3.0	-7.5	4266
SMILES	BoNT-F LC inh	BoNT A protease	Anthrax LF prot	Autofluor counter
CCCN(CCC)C1Sc2ccc(C(=O)OC)cc2NC1=O (stereo not drawn)	1.2	0.6	-1.2	19484*
COc1ccc(-c2cn3cccnc3n2)cc1NC(=O)CC(C)C	-0.2	0.5	-1.8	7719
CC(C)COC(=O)CCn1[nH]c(=O)c2ccccc2c1=O	0.9	?	-0.5	22405*
CCn1c(CCCCc2n[nH]c(=S)n2CC)n[nH]c1=S	-3.0	-0.5	-6.0	3202
CCOc1ccccc1NC(=O)CN(c1ccc(OC)cc1)S(=O)(=O)c1c(C)noc1C	-3.0	-1.8	1.4	16905*
O=C(Nc1ccc(S(=O)(=O)Nc2ccccn2)cc1)c1cccc(Br)c1	0.0	1.8	3.2	5552
O=C(Nc1ccccc1C(=O)O)c1cc(S(=O)(=O)N2CCCCCC2)ccc1Cl	-4.8	0.1	8.1	3038
COc1ccc(NC(=O)c2cccnc2Nc2ccccc2)cc1	-11.4	-8.4	-0.2	23086*
C#CCN1C=CC(=O)[C@@H](OC(=O)NCCC)[C@H]1c1ccccc1Br	-5.7	0.3	0.8	3595
